Calls of active or inactive are those of the source. The calls were made as follows: active = hit-call score of the fitted dose curve at least 0.9, where 1 is the maximum; inactive = score below 0.9.
How the values were obtained:
[1] = ATG_E_Box_CIS: Attagene CIS-FACTORIAL HepG2 Assay for human Enhancer Box (E-box) (AID 2282936); conditions: HepG2 E-box cis-reporter transcription, actives raise or lower the signal
In short: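 Transiently transfected HepG2, endogenous TF-driven reporters, 24 h dosing. Readout: RT-PCR plus capillary electrophoresis of fluorescent reporter fragments. Gain or loss of signal fitted bidirectionally against DMSO baseline.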

[2] = ATG_M_61_CIS: Attagene CIS-FACTORIAL HepG2 Assay for M61 Transcription Factor (Internal Marker) (AID 2282937); conditions: HepG2 Attagene CIS-FACTORIAL M61 internal marker reporter; actives raise or lower the signal
In short: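 Using transiently transfected HepG2 liver cells, reporter transcript levels were assessed 24 h post-dosing by RT-PCR and capillary electrophoresis. Changes in either direction were fitted relative to DMSO controls.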

[3] = ATG_EGR_CIS: Attagene CIS-FACTORIAL HepG2 Assay for human Early Growth Response 1 (EGR1) (AID 2282938); conditions: HepG2 Attagene CIS-FACTORIAL EGR reporter mRNA; actives raise or lower the signal
In short: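 Fluorescent capillary-electrophoresis signal of reporter cDNA fragments serves as read-out. HepG2 cells bear transiently transfected cis-promoter reporter units and are exposed 24 h; gain- or loss-of-signal is fitted against DMSO.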

[4] = ATG_M_19_CIS: Attagene CIS-FACTORIAL HepG2 Assay for M19 Transcription Factor (Internal Marker) (AID 2282939); conditions: HepG2 Attagene CIS-FACTORIAL M19 internal marker reporter; actives raise or lower the signal
In short: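 Signals come from fluorescence of labelled reporter-specific PCR fragments resolved by capillary electrophoresis, following 24 h treatment of HepG2 cells transfected with cis-promoter reporter units; activity was fitted in both directions relative to DMSO.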

[5] = ATG_Ets_CIS: Attagene CIS-FACTORIAL HepG2 Assay for human Erythroblast Transformation Specific (ETS) (AID 2282941); conditions: HepG2 ETS cis-reporter transcription, actives raise or lower the signal
In short: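 Cis-regulated reporter mRNA induction in HepG2 (transient transfection), 24 h exposure, RT-PCR plus capillary electrophoresis detection; DMSO serves as negative control and baseline.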

[6] = biological target: Hepatocyte nuclear factor 3-beta (Homo sapiens) (UniProt Q9Y261); assay: ATG_FoxA2_CIS: Attagene CIS-FACTORIAL HepG2 Assay for human Forkhead box A2 (FOXA2) (AID 2282942); conditions: HepG2 cis-reporter transcription factor activity, 24 h; actives raise or lower the signal
Sequence of Hepatocyte nuclear factor 3-beta (Homo sapiens) (Q9Y261 whole entry, looked up, the tested form may be a part): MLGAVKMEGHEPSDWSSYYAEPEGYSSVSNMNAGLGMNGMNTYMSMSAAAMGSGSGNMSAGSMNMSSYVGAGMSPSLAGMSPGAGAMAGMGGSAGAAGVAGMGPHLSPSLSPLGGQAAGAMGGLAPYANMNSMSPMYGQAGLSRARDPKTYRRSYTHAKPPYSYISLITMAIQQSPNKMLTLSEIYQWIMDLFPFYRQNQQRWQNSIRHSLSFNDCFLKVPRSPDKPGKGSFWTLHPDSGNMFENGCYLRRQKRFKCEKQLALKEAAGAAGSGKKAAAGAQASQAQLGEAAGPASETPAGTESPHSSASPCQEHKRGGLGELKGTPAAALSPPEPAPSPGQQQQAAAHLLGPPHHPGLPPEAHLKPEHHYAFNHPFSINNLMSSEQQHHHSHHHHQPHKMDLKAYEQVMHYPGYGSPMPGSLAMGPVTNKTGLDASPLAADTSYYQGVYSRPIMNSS
In short: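 Fluorescence signal of reporter cDNA fragments, separated by capillary electrophoresis, reflects endogenous transcription factor activity in transfected HepG2 after 24 h. Both increases and decreases fitted against DMSO.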

[7] = ATG_GATA_CIS: Attagene CIS-FACTORIAL HepG2 Assay for human GATA Binding Protein (AID 2282944); conditions: HepG2 GATA cis-element reporter, Attagene multiplex mRNA; actives raise or lower the signal
In short: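 After transfecting HepG2 cells with multiple cis-regulated reporter units, chemicals are dosed for 24 h; isolated RNA undergoes RT-PCR and fluorescent labeling before capillary electrophoresis, with activity expressed against DMSO.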

[8] = ATG_GLI_CIS: Attagene CIS-FACTORIAL HepG2 Assay for human Zinc Finger Protein GLI1 (AID 2282945); conditions: HepG2, Attagene cis-factorial reporter mRNA, GLI element; actives raise or lower the signal
In short: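 Transiently transfected HepG2 cells report endogenous transcription factor activity via cis-element-driven reporter units. After 24 h compound exposure, reporter mRNA was measured by RT-PCR with capillary electrophoresis; bidirectional fitting against DMSO baseline.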

[9] = ATG_ERE_CIS: Attagene CIS-FACTORIAL HepG2 Assay for Estrogen Response Element (ERE) (AID 2282940); conditions: HepG2 ERE cis-reporter, Attagene RNA transcript; actives raise or lower the signal
In short: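 Fluorescence of capillary-separated, FAM-labelled reporter cDNA fragments indicates reporter mRNA levels in HepG2 cells exposed to chemicals for 24 h. Transient transfection with cis-regulated units; data fitted in both directions against DMSO.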

[10] = ATG_FoxO_CIS: Attagene CIS-FACTORIAL HepG2 Assay for human Forkhead box O (FoxO) (AID 2282943); conditions: HepG2 Attagene cis-reporter, FoxO element, mRNA; actives raise or lower the signal
In short: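 Transfected HepG2 reporter cells exposed to test chemical for 24 h; reporter RNA measured by reverse transcription, PCR and fluorescent capillary electrophoresis; curves fitted for increases and decreases against DMSO.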

Measured: AC50

CC(=NC#N)N(C)Cc1ccc(Cl)nc1
not listed: [9] | [10]
inactive: all other assays above

CCCCOC(=O)[C@@H](C)Oc1ccc(Oc2ccc(C#N)cc2F)cc1
inactive: all assays above

CCc1cnc(C2=NC(C)(C(C)C)C(=O)N2)c(C(=O)O)c1 (stereo not given)
not listed: [2] | [9] | [10]
inactive: all other assays above

CCOP(=S)(OCC)Oc1cc(C)nc(C(C)C)n1
not listed: [2] | [9] | [10]
inactive: all other assays above

CCC(CC)Nc1c([N+](=O)[O-])cc(C)c(C)c1[N+](=O)[O-]
not listed: [2] | [9] | [10]
inactive: all other assays above

C#CC(C)(C)NC(=O)c1cc(Cl)cc(Cl)c1
not listed: [2] | [9]
inactive: all other assays above

CCOC(=O)COc1cc(-c2nn(C)c(OC(F)F)c2Cl)c(F)cc1Cl
not listed: [2] | [9] | [10]
inactive: all other assays above

CCOP(=O)(SC(C)CC)N1CCSC1=O (stereo not given)
not listed: [2] | [9]
inactive: all other assays above

CNC(=O)ON=C(SC)C(=O)N(C)C
active: [9] 15.7 µM
not listed: [2] | [10]
inactive: all other assays above

C[Si](Cn1cncn1)(c1ccc(F)cc1)c1ccc(F)cc1
active: [1] 83.2 µM | [3] 50 µM
inactive: [4] | [5] | [6] | [7] | [8]

CCCSP(=O)(OCC)SCCC
not listed: [2] | [9]
inactive: all other assays above

CN(C)NC(=O)CCC(=O)O
not listed: [2] | [9] | [10]
inactive: all other assays above

CSc1nnc(C(C)(C)C)c(=O)n1N
not listed: [2] | [9]
inactive: all other assays above

CC1=NNC(=O)N(/N=C/c2cccnc2)C1
not listed: [2] | [9] | [10]
inactive: all other assays above

O=c1ccc(=O)[nH][nH]1
not listed: [2] | [9]
inactive: all other assays above

CCOP(=S)(OCC)OC(Cl)C(Cl)(Cl)Cl (stereo not given)
not listed: [2] | [9] | [10]
inactive: all other assays above

CON=C(C(=O)OC)c1ccccc1CON=C(C)c1cccc(C(F)(F)F)c1
active: [1] 12.5 µM
not listed: [2] | [9]
inactive: all other assays above

C[N+]1(C)CCCCC1
not listed: [2] | [9] | [10]
inactive: all other assays above

CCOP(=S)(OCC)SCCSCC
not listed: [2] | [9]
inactive: all other assays above

CSC1=N[C@@](C)(c2ccccc2)C(=O)N1Nc1ccccc1
active: [3] 19.9 µM
not listed: [2] | [9] | [10]
inactive: all other assays above

CCOP(=S)(Oc1cnc(C(C)(C)C)nc1)OC(C)C (stereo not given)
inactive: [4] | [5] | [6] | [7]
active: [1] 27 µM | [3] 19.3 µM | [8] 50 µM

S=C1NCCN1
not listed: [2] | [9]
inactive: all other assays above

CCc1cccc(C)c1N(C(=O)CCl)C(C)COC (stereo not given)
not listed: [2] | [9] | [10]
inactive: all other assays above

CNc1cnn(-c2cccc(C(F)(F)F)c2)c(=O)c1Cl
not listed: [2] | [9] | [10]
inactive: all other assays above

CCOP(=O)(NC(C)C)Oc1ccc(SC)c(C)c1 (stereo not given)
not listed: [2] | [9] | [10]
inactive: all other assays above

CCOP(=S)(OCC)Oc1ccc([N+](=O)[O-])cc1
not listed: [2] | [9] | [10]
inactive: all other assays above

CNC(=O)Oc1cccc2c1OC(C)(C)O2
active: [9] 29.5 µM | [5] 75.9 µM
not listed: [2] | [10]
inactive: all other assays above

COP(=O)(NC(C)=O)SC (stereo not given)
not listed: [2] | [9]
inactive: all other assays above

CN(C)[C@@H]1C(=O)C(C(N)=O)=C(O)[C@@]2(O)C(=O)C3=C(O)c4c(O)cccc4[C@@](C)(O)[C@H]3[C@H](O)[C@@H]12
not listed: [2] | [9] | [10]
inactive: all other assays above

CC(COc1ccc(Oc2ccccc2)cc1)Oc1ccccn1 (stereo not given)
active: [3] 13.2 µM
not listed: [2] | [9]
inactive: all other assays above

CCC(=NOC/C=C/Cl)C1=C(O)CC(C2CCOCC2)CC1=O (stereo not given)
not listed: [2] | [9]
inactive: all other assays above

CN1COCN(Cc2cnc(Cl)s2)C1=N[N+](=O)[O-]
not listed: [2] | [9]
inactive: all other assays above

Nc1nc(N)nc(NC2CC2)n1
not listed: [2] | [9] | [10]
inactive: all other assays above

COc1ccc(C(=CC(=O)N2CCOCC2)c2ccc(Cl)cc2)cc1OC
active: [3] 28.4 µM | [5] 23.2 µM
inactive: [1] | [4] | [6] | [7] | [8]

CC(C1CC1)C(O)(Cn1cncn1)c1ccc(Cl)cc1 (stereo not given)
not listed: [2] | [9] | [10]
inactive: all other assays above

COc1cccc(C(=O)NN(C(=O)c2cc(C)cc(C)c2)C(C)(C)C)c1C
active: [10] 12.9 µM
not listed: [2] | [9]
inactive: all other assays above

CN(C)C(=O)Nc1cccc(C(F)(F)F)c1
not listed: [2] | [9] | [10]
inactive: all other assays above

C#CCC1=C(C)C(OC(=O)C2C(C=C(C)C)C2(C)C)CC1=O (stereo not given)
active: [1] 78.6 µM | [3] 50 µM | [7] 77.1 µM | [8] 73.2 µM
inactive: [4] | [5] | [6]
